Results published in PubChem BioAssay (NCI).
Compounds without any hit were thinned out: in the full panel of roughly 83,000, 20% have a hit.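 48-hour exposure, single concentration, 96-well plates; percent growth endpoint where 0 means no net growth. Active: below 10.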 The source made the active and inactive calls.

These compounds were tested on HS 578T breast (assay: NCI-60 one-dose screen, 48 h (100 = growth as untreated, 0 = no growth, -100 = all killed)). Conditions: 10 µM unless noted.
In the case of `O=S(=O)(NCCNc1nccc(-c2c(-c3ccc(F)c(O)c3)nc3occn23)n1)c1ccccc1`, the growth is reported as 54.4% (inactive). In the case of `Cc1ccc2[nH]c(=O)cc(-n3nncc3COc3ccc(C=O)cc3)c2c1`, the growth is reported as 96.7% (inactive). With `Brc1ccc(C2CC(c3cccc(Nc4ccncc4)c3)=NN2c2ccccc2)cc1` (stereo not drawn) the growth was 90.9% (inactive). In the case of `COc1cc(NCC(O)CN(CC(C)C)C2CCCC2)c2ncccc2c1` (stereo not drawn), the growth is reported as 73.3% (inactive). With `CC(=O)OCCCCCNc1ccccc1` the growth was 107% (inactive). `CN1CCN(CC#CCNC(=O)[C@]23CCC(C)(C)C[C@H]2C2=CC[C@@H]4[C@@]5(C)Cc6c([nH]c7ccccc67)C(C)(C)[C@@H]5CC[C@@]4(C)[C@]2(C)CC3)CC1` was tested, and the growth was 77.9% (inactive). For `COc1c(Cl)cc(Cl)c2ccc(C=C3C(=O)N(C)C(=O)N(C)C3=O)nc12`, the growth was 104% (inactive). With `Nc1c(C(=O)Nc2ccc(Cl)cc2)cc(-c2nc3ccccc3s2)c(=O)n1NS(=O)(=O)c1ccc(Cl)cc1` the growth was 98.4% (inactive). For `COc1ccc(C(=O)c2cc3c(N)c(C(=O)Nc4cccc(Br)c4C)sc3nc2C)cc1`, the growth was 12.4% (inactive). In the case of `CCN(CC)S(=O)(=O)c1cccc([N+](=O)[O-])c1`, the growth is reported as 97.9% (inactive). In the case of `CCc1c(Nc2ccc(C)cc2)nc(N)[nH]c1=O`, the growth is reported as 111% (inactive). With `CN1CCN(c2cc(F)c(NC3=C(Cl)C(=O)c4ncccc4C3=O)c(F)c2)CC1` the growth was -16.5% (active). For `Cn1c(COC(=O)NCCn2ccnc2)nc2c(N3CCOCC3)nc(-c3ccccc3)nc21`, the growth was -33% (active). For `COc1cc(CNC(=O)CCCCC[P+](c2ccccc2)(c2ccccc2)c2ccccc2)c(OC)c2c1OCO2`, the growth was 78% (inactive). `CC(=O)OCC(=O)[C@@]1(O)CC[C@H]2[C@@H]3CC(=C(Br)Br)C4=CC(=O)CC[C@]4(C)[C@H]3C(=O)C[C@@]21C` was tested, and the growth was 90.8% (inactive). With `O=C1CCCCCCCCC(O)C(O)CCCC(c2cccs2)O1` (stereo not drawn) the growth was 103% (inactive). With `COC(=O)C1=C(C(=O)ONCCN(C)C)C2C=CC1(C(Cc1ccccc1)Nc1ccc(F)cc1)O2` (stereo not drawn) the growth was 125% (inactive). `CS(=O)(=O)c1ccc(-c2cc3c(oc2=O)-c2ccccc2OC3O)cc1` (stereo not drawn) was tested, and the growth was 88.5% (inactive). In the case of `Clc1ccc(C2CC(c3cccc(Nc4ccncc4)c3)=NN2c2ccc(Cl)cc2)cc1` (stereo not drawn), the growth is reported as 54% (inactive). In the case of `CCN(CC)CCCCCCNc1cc(OC)cc2cccnc12`, the growth is reported as 92.5% (inactive). With `Clc1cc(Cl)cc(N2N=C(c3cccc(Nc4ccncc4)c3)CC2c2ccc3c(c2)OCO3)c1` (stereo not drawn) the growth was 50.6% (inactive). In the case of `CC(=O)N1N=C(c2cccc(Nc3ccncc3)c2)CC1c1ccc2c(c1)OCO2` (stereo not drawn), the growth is reported as 80% (inactive). In the case of `COc1cc(/C=C/C(=O)c2c(C)oc3nc[nH]c(=O)c23)ccc1O`, the growth is reported as 93% (inactive). For `Cc1ccc(C2C3CC4CCCCC4N3[C@@]3(C(=O)Nc4cc(Cl)ccc43)C2C(=O)c2nc3ccccc3[nH]2)cc1` (stereo partly drawn), the growth was 61% (inactive). For `CCCCCOc1ccc(/C=N/Nc2cc(C)nc3ccc(Br)cc23)cc1`, the growth was 85.5% (inactive). With `C=C1C(=O)O[C@H]2[C@H]1CC/C(COC(=O)/C=C/c1c[nH]c3ccccc13)=C\CC[C@@]1(C)O[C@@H]21` the growth was -6.76% (active). With `CCCCCN1C=C/C(=C\C(=O)N(C)c2ccc(Br)cc2)c2ccccc21` the growth was 98.6% (inactive). `COc1cc2nc(-c3ccc(C(F)(F)F)cc3)cc(OCCN3CCC(O)CC3)c2cc1OC` was tested, and the growth was 79.1% (inactive). For `COc1cccc(-c2nc3occn3c2-c2ccnc(NCCCNS(=O)(=O)c3cccc(F)c3)n2)c1`, the growth was 92.6% (inactive). With `COc1ccc(C(=O)c2cc3c(N)c(C(=O)Nc4cccc5ccccc45)sc3nc2C)cc1` the growth was 11.3% (inactive). With `CCCCCCCCCCN=C(N)N=C(N)N` the growth was 55% (inactive). In the case of `CN1CCN(Cc2ccc(NC(=O)c3cncc(C#Cc4cnccc4C(F)(F)F)c3)cc2C(F)(F)F)CC1`, the growth is reported as 53% (inactive). In the case of `C=C(C)[C@@H]1CC[C@]2(CO)CC[C@]3(C)[C@H](CC[C@@H]4[C@@]5(C)CCCNC(C)(C)[C@@H]5CC[C@]43C)[C@@H]12`, the growth is reported as 46.8% (inactive). In the case of `O=S(=O)(NCCNc1nccc(-c2c(-c3cccc(F)c3)nc3occn23)n1)c1cccc2ccccc12`, the growth is reported as 64.9% (inactive). For `CC(=O)N1c2ccccc2NC2=C(C(=O)N(C)C2(C)C)C1C` (stereo not drawn), the growth was 20.4% (inactive). In the case of `O=C(Nc1ccc(F)cc1)c1c(NC(=O)C(F)(F)F)sc2c1CCCCC2`, the growth is reported as -6.84% (active). `O=C1Nc2c(ccc(Cl)c2Cl)/C1=C/c1ccc([N+](=O)[O-])cc1` was tested, and the growth was 100% (inactive). `COc1ccc(-c2nc(N/N=C/c3ccco3)nc(N3CCOCC3)c2C#N)cc1` was tested, and the growth was 80.6% (inactive).
